Screening data as filed in PubChem BioAssay.
Glyco luc inh: increase of ERlucT glycosylation luciferase signal, primary screen, N-linked glycosylation inhibitor project, D54 ERlucT cells, luminescence, set 2; AID 588692, 2011; reporter increase, % at 12.5 µM; 360,000 compounds, 0.23% hits; D54 ERlucT glycosylation luciferase reporter, 24 h; percent of 100 nM tunicamycin response;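 active = mean luciferase reporter signal, scaled so untreated is 0 and the glycosylation-blocking control 100, at or above a set limit in every replicate; inconclusive = mean reaches the limit but not every replicate does; inactive = mean below the limit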;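 also: luciferase carries N-glycosylation sites so blocking glycosylation raises the light; 0% = median of neutral control wells and 100% = median of 100 nM tunicamycin wells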
Vif imaging: HIV Vif self-association inhibitors, primary screen, imaging, HEK293T, single point. HEK293T cells, Vif self-association by quenched fluorescence, 24 h. inhibition, % at 7.49 µM. 340,000 compounds, 0.35% hits. AID 602346, 2012; in the data active = inhibition above about 50%, passing the limit was not always enough; inconclusive = no clear call, values can overlap the other calls; inactive = below about 31%
ABCB6 inh MLPCN: ABCB6 transporter inhibitors, primary screen, K562-ABCB6 cells, flow cytometry, MLPCN library; ATP-binding cassette sub-family B member 6 (Homo sapiens), Q9NP58; K562-ABCB6 porphyrin accumulation, 1 h; active compounds read low; fluorescence ratio to DMSO, % at 10 µM; 360,000 compounds, 0.19% hits; AID 602162, 2011;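 active = fluorescence ratio to DMSO below 75%, the collection mean minus 3 SD; inconclusive = too few cells collected in the well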;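 also: signal is porphyrin accumulated inside mitochondria; 100% equals median channel fluorescence of DMSO control wells; lower ratio means ABCB6 inhibition with less porphyrin fluorescence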
Target sequence (Q9NP58 whole entry, looked up): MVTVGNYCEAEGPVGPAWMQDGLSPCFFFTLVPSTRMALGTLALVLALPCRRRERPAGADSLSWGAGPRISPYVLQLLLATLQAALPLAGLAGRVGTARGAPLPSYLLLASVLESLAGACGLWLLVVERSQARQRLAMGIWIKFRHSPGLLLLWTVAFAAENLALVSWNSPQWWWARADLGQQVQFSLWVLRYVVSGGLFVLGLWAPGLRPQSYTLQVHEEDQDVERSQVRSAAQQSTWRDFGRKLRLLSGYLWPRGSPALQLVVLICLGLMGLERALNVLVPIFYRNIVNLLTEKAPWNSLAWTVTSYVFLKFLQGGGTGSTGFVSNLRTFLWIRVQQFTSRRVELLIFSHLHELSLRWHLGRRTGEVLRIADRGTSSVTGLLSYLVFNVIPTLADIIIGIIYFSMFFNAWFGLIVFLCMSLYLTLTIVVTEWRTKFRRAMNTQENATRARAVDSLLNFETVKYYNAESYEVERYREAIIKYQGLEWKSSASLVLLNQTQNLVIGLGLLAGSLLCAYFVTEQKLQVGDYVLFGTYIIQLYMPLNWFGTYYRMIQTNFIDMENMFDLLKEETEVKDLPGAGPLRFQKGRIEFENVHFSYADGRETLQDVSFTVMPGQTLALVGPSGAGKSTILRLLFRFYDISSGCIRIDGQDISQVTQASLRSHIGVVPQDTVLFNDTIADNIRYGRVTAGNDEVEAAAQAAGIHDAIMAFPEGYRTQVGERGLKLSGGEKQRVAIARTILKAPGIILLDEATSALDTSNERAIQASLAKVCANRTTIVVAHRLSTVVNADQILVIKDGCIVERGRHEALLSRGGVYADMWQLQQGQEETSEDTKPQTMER
RAD54 branch: inhibitors of human RAD54 branch migration, primary screen, biochemical, fluorescence, single point; inhibition, % at 10.4 µM; 360,000 compounds, 0.14% hits; RAD54 Holliday junction branch migration, FAM/BHQ fluorescence;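 active = mean normalized replicate activity at least 40 and at least half of replicates scoring 40 or more; inconclusive = only one of the two criteria met; inactive = mean below 40 and under half of replicates reaching 40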;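 also: 0% = median of neutral control wells and 100% = median of positive control wells; inhibitors cause a drop in the FAM fluorescence signal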
Myeloid diff 2: induction of myeloid progenitor differentiation, primary screen, cell-based, flow cytometry, MLPCN library; calls only at 10 µM; 360,000 compounds, 1% hits; ER-HoxA9 myeloid progenitors, lysozyme-GFP differentiation;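 active = normalized GFP-positive differentiation at or above the plate's own cutoff, the solvent-only control mean plus 3 SD; inconclusive = no clear call, values can overlap the other calls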;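 also: cells exposed to compound for four days before flow analysis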
Active calls of the source: *; i = inactive; ? = inconclusive; · = not tested or not shown; + = active, no number; ! = not confirmed by another sample. An excerpt weighted towards active compounds, which were near 1.6% of everything screened.

SMILES	Glyco luc inh	Vif imaging	ABCB6 inh MLPCN	RAD54 branch	Myeloid diff 2
CN(C)CCCNC(=O)C[C@H]1CC[C@H](NC(=O)Cc2cccnc2)[C@@H](CO)O1	·	·	·	2	·
O=[N+]([O-])c1ccc(N/N=C/c2cn(Cc3ccc(F)cc3)c3ccccc23)nc1	-18	-1	269	·	+
COc1cc(O)c(C(=O)/C=C/c2ccccc2)c(OC)c1	42*	8	100	-6	i
CCCCCCSc1ccc(-c2nc3ccc(Cl)cn3c2NC2CCCCC2)cc1	-1	2	102	4	+
O=C(NCC1CC1)[C@H]1[C@H](CO)[C@H]2Cn3c(ccc(-c4ccccc4)c3=O)[C@H]2N1Cc1cocn1	·	·	·	-33	·
COc1ccc2c(C)cc(SCC(=O)N(C)C3CCS(=O)(=O)C3)nc2c1 (stereo unspecified)	0	-3	165	·	+
CN1C(=O)c2cc(NC(=O)c3ccccc3)ccc2OC[C@H]2O[C@H](CC(=O)O)CC[C@H]21	·	·	·	7	·
COc1ccc(C2CC(c3ccc(Cl)cc3)=NN2c2ccc(S(N)(=O)=O)cc2)cc1 (stereo unspecified)	-4	24	99	3	i
COc1ccc(OC)c(S(=O)(=O)Nc2ccc3c(c2)N(C(C)=O)CCC3)c1	0	10	103	-17	i
O=C(CNC(=O)c1ccco1)N=Nc1c(O)n(CCc2ccccc2)c2ccccc12	34*	3	102	8	?
C=CCc1cc(Cl)ccc1OCCCn1ccnc1	1	20	99	-22	i
CCOc1ccc(-c2nnc3n2N=C(c2ccc(OC)cc2)CS3)cc1	3	50*	95	-1	i
O=S(=O)(Nc1nc2ccccc2nc1NCc1ccco1)c1ccccc1	0	-2	98	-14	+
O=C1CN(CC(=O)Nc2cccc(Cl)c2Cl)c2ccccc2N1	2	3	120	·	+
CC(C)Nc1c(N)c(=O)oc2ccccc12	1	59*	104	1	i
Nc1ccccc1NC1CCCCC1	-4	3	127	·	+
Cc1ncc(CN2CCN(Cc3ccccc3)C(CCO)C2)s1 (stereo unspecified)	2	-5	126	9	+
Cc1ccc(S(=O)(=O)NC2=C(N3CCN(Cc4ccccc4)CC3)C(=O)c3ccccc3C2=O)cc1	65*	-6	89	4	+
COC(=O)c1ccc(CSc2nc3scc(-c4cccs4)c3c(=O)[nH]2)o1	2	29	59*	4	i
COC(=O)N1C(=O)[C@](c2ccc(Cl)cc2)(C(C)C)N1C(=O)OC	1	51*	96	3	i
CCOC(=O)COc1nc(OC)nc(N2CCOCC2)n1	2	2	88	-10	i
O=C(NNC(=O)c1cc2ccccc2oc1=O)c1ccccc1	-1	79*	96	7	i
C[C@H](CO)N1C[C@H](C)[C@H](CN(C)C(=O)Cc2ccccc2)OCCCC[C@H](C)Oc2ccc(NC(=O)C3CCCCC3)cc2C1=O	·	·	·	-8	·
COC(=O)[C@H]1[C@H](CO)[C@H]2Cn3c(ccc(-c4cncnc4)c3=O)[C@H]2N1C(=O)C1CCC1	·	·	·	-10	·
Nc1nc(-c2ccccc2)cc(-c2ccccc2O)n1	35*	-7	95	4	i
SMILES	Glyco luc inh	Vif imaging	ABCB6 inh MLPCN	RAD54 branch	Myeloid diff 2
Cc1ccc(S(=O)(=O)N(C)C[C@@H]2Oc3ccc(NC(=O)C4CC4)cc3C(=O)N([C@@H](C)CO)C[C@H]2C)cc1	·	·	·	6	·
C[C@H]1CN([C@@H](C)CO)C(=O)c2cccc(NS(=O)(=O)c3cccs3)c2O[C@H]1CN(C)Cc1ccc(Cl)c(Cl)c1	·	·	·	3	·
COc1cc(CNc2ncnc3c2ncn3[C@H]2CN(CCN3CCOCC3)C[C@@H](CO)O2)cc(OC)c1OC	1	70*	96	7	i
CN(C)C(=O)C[C@H]1CC[C@@H]2[C@H](COc3ccc(NC(=O)c4ccc(F)c(F)c4)cc3C(=O)N2C)O1	·	·	·	-31	·
CC1(C)CC(C(=O)Nc2ccccc2)C(=O)O1 (stereo unspecified)	-2	-1	98	-1	i
COc1cc2c3c(cccc3c1)C(=O)N(CCN1CCCC1)C2=O	21	0	102	106*	·
CCCN1C[C@@H](C)[C@@H](OC)CN(C)C(=O)c2ccc(NC(=O)C3CC3)cc2OC[C@H]1C	·	·	·	-9	·
O=C(NCC(=O)N(Cc1ccco1)C(C(=O)NC1CCCCC1)c1cccnc1)c1cccs1 (stereo unspecified)	-2	1	99	-10	+
COC(=O)C1=CO[C@@H](O[C@@H]2O[C@H](CO)[C@@H](O)[C@H](O)[C@H]2O)C2C(CO)=CCC12 (stereo partly specified)	2	-2	100	2	i
C[C@H](CO)N1C[C@H](C)[C@@H](CN(C)C(=O)NC2CCCCC2)Oc2ccc(NC(=O)CCC(F)(F)F)cc2CC1=O	·	·	·	-5	·
CCN1C(=O)/C(=C/C=C2/Sc3ccc4ccccc4c3N2CCO)SC1=S	0	6	438	4	+
C[C@@H]1CN([C@H](C)CO)C(=O)Cc2cc(NC(=O)Nc3cccc4ccccc34)ccc2O[C@H]1CN(C)C	·	·	·	-2	·
Cc1ccc(S(=O)(=O)N(C)C)cc1NC(=S)N1CCN(Cc2ccc3c(c2)OCO3)CC1	-1	-28	92	·	+
O=C(CSc1nnc2scc(-c3ccccc3)n12)N1CCN(Cc2ccccc2)CC1	-4	-3	100	·	i
Cc1noc(C)c1NC(=O)N(C)C[C@@H]1OCCCC[C@H](C)Oc2ccc(NC(=O)c3ccccc3)cc2C(=O)N([C@H](C)CO)C[C@H]1C	·	·	·	-5	·
CC1(C)Cc2ccccc2C2=NNC(=O)C2=N1	-8	6	98	-4	+
COc1ccc(C(=S)N2CCOCC2)cc1OC(=O)c1cc(OC)c(OC)c(OC)c1	4	-8	92	-4	+
C[C@@H]1CN([C@@H](C)CO)C(=O)Cc2cc(NS(C)(=O)=O)ccc2O[C@H]1CN(C)Cc1ccncc1	·	·	·	-5	·
Cc1ccc(C(C(=O)NCc2ccc(F)cc2)N(Cc2ccco2)C(=O)c2snc(C(N)=O)c2N)o1 (stereo unspecified)	-5	58*	96	5	i
O=S(=O)(NCc1ccc(C(F)(F)F)cc1)c1ccc(-n2cnnn2)cc1	0	-10	99	15	+
Cc1ccc(CCNC(=O)CCS(=O)(=O)c2ccc(Br)cc2)cc1	0	5	94	·	i
O=C(O)c1cccc(Nc2ccnc(Nc3cccc(C(=O)O)c3)n2)c1	-1	140*	99	4	i
COc1ccc(S(=O)(=O)N2CCCCCC2)cc1NC(=O)CN(C)Cc1ccc2c(c1)OCO2	-7	-32	96	2	+
COc1cc(/C=C/C(=O)OCC(=O)N(C)Cc2ccccc2)cc(OC)c1OC	4	8	97	-3	i
O=[N+]([O-])c1ccc(-c2cn3nc(-c4ccccc4)c(-c4ccccc4)nc3n2)cc1	-6	0	199	14	i
C[C@H](CO)N1C[C@H](C)[C@@H](CN(C)S(=O)(=O)c2ccc(Cl)cc2)Oc2ccc(NC(=O)CCN3CCOCC3)cc2CC1=O	·	·	·	-2	·
O=C(NC1CC2CCCC(C1)N2S(=O)(=O)c1ccccc1)c1ccco1 (stereo unspecified)	1	-2	101	·	i
